Where “and” joins values, the source holds several entries; their conditions need not be identical. Equal entries are not always repeated. About 79,000 compounds went through this panel and 15% of them were active in at least one assay; those are over-represented in the sample as a whole. Unmarked numbers belong to inactive results. Calls of active or inactive are those of the source. No stated cut-off is given here; in the data, active means growth inhibition above about 70%; inactive means the rest.
How the values were obtained:
[1] = NCI Yeast Anticancer Drug Screen. Data for the rad50 strain (AID 155);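 further: 0% = growth of vehicle-only cultures of the same strain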; conditions: S. cerevisiae rad50 strain growth inhibition, hits give high values; at 50.0 µM unless noted
In short: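 A DNA repair-deficient yeast mutant serves as the test organism; compound-induced growth inhibition is calculated against vehicle-treated cells.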

[2] = NCI Yeast Anticancer Drug Screen. Data for the mec2-1 strain (AID 157); conditions: S. cerevisiae mec2-1 strain, hits give high values; at 50.0 µM unless noted
In short: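 Strain: mec2-1 (DNA repair/cell cycle alteration). Compound exposure, then growth measured; inhibition expressed relative to vehicle.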

[3] = NCI Yeast Anticancer Drug Screen. Data for the sgs1 mgt1 strain (AID 161);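 further: 0% = growth of cultures given vehicle only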; conditions: S. cerevisiae sgs1 mgt1 strain, hits give high values; at 50.0 µM unless noted
In short: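 Test agents were incubated with a DNA-repair-mutant yeast strain. Growth was then read and compared against vehicle-treated controls.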

[4] = NCI Yeast Anticancer Drug Screen. Data for the cln2 rad14 strain (AID 165);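 further: 0% = growth equal to vehicle treated cultures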; conditions: S. cerevisiae cln2 rad14 strain, hits give high values; at 50.0 µM unless noted
In short: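 Compounds are applied to the cln2 rad14 yeast strain, and growth is then compared with that of vehicle-treated cultures to give inhibition.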

[5] = NCI Yeast Anticancer Drug Screen. Data for the bub3 strain (AID 167); conditions: S. cerevisiae bub3 mutant strain, hits give high values; at 50.0 µM unless noted
In short: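 Inhibition values come from growth of compound-treated mutant yeast normalised to vehicle-treated controls.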

[6] = NCI Yeast Anticancer Drug Screen. Data for the mlh1 rad18 strain (AID 175); conditions: S. cerevisiae mlh1 rad18 strain growth inhibition, hits give high values; at 50.0 µM unless noted
In short: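 Read-out is yeast growth inhibition, calculated against vehicle-only controls. The compound was applied to a strain engineered with DNA damage repair alterations.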

| Structure (SMILES) | growth inhibition [1] | growth inhibition [2] | growth inhibition [3] | growth inhibition [4] | growth inhibition [5] | growth inhibition [6] |
| --- | --- | --- | --- | --- | --- | --- |
| Clc1nc(-c2ccccc2)ns1 | 1.9% | -9.3% | -12.7% | 1.45% | -6.85% | -10.4% |
| CCc1cc(C)cc(O)c1 | -42.9% and 38% | -40% and 4.6% | -65.2% and -1.55% | 0.45% and 7.15% | -56% and 27.4% | -29.9% and 12% |
| O=c1[nH]c2cc(Cl)c([N+](=O)[O-])cc2o1 | 12.1% | -0.5% | -0.5% | -18.1% | -14.9% | 16.7% |
| c1ccc(-n2ncn[n+]2-c2ccccc2)cc1 | 6.55% | 4.4% | -0.3% | 28.4% | 32.8% | 5.15% |
| O=C(O)/C=C/C(=O)NCCCCCCNC(=O)/C=C/C(=O)O | 4.55% | -26.4% | 2% | -8.7% | -16.9% | -15.1% |
| ClC(=Nc1cccc2ccccc12)N(c1ccccc1)c1ccccc1 | -8.45% | 7.45% | -9.3% | 3.8% | 7.15% | -4.05% |
| Cc1ccc2ccc3ccccc3c2c1 | 46% | 1.45% | 9.2% | 20.4% | 17.9% | 26.2% |
| CC1=NN(C(=O)c2ccc(Cl)cc2)C(=O)/C1=C/c1cccc([N+](=O)[O-])c1 | -16.7% | -26.2% | -44.9% | -10.6% | -15.9% | -28.4% |
| CCCCCCCCN1C(=O)CCC1=O | -1.45% | -19.4% | -6.3% | 0.5% | -14.9% | -0.5% |
| CCCCCCCCCC(=O)N1CCCC(C)C1 (stereo not given) | 99.5% (active) | 99.7% (active) | 99.6% (active) | 98.7% (active) | 99.2% (active) | 99.5% (active) |
| CCCOC(=O)C1C(c2ccc(OC)cc2)NC(c2ccc(OC)cc2)C(C(=O)OCCC)S1(=O)=O (stereo not given) | -39.5% | -2.8% | -21.6% | -5% | -19.4% | -14.3% |
| Brc1cc(Br)cc(CN2CCOCC2)c1 | 34% | 15.1% | 49.6% | 48% | 56.8% | 46.2% |
| CS(=O)(=O)OCCN(CCOS(C)(=O)=O)c1ccc(C=Nc2ccc(C(=O)O)c(O)c2)cc1 | 84.3% (active) | 84.5% (active) | 79.5% (active) | 78.7% (active) | 19.8% | 94% (active) |
| CCCC(c1ccc(N(C)C)cc1)c1ccc(N(C)C)cc1 | -5% | -22% | -2.75% | 16.6% | 29.3% | -30% |
| CCCCCOC(=O)c1ccc(C(C)C)cc1 | 10.2% | -6.2% | 5.15% | 8.5% | 0.6% | 5.1% |
| CCCCCO.CCCCCO.CCCCCO.CCCCCO.[Ti] | 3.45% | -33% | -3.3% | 8.55% | -20% | -1.65% |
| CN(C)P1(=O)N(c2ccccc2)P(=O)(N(C)C)N1c1ccccc1 (stereo not given) | -11.5% | -32.1% | -17.1% | -1.55% | -19.4% | -34.7% |
| Cc1cc2c(cc1Cl)SC(NNC1=NCCN1)=NS2(=O)=O | -23.1% | -8.65% | -20% | -2.25% | -17.9% | 9.95% |
| COc1ccc2c(c1[N+](=O)[O-])CC[C@@H]1[C@@H]2CC[C@]2(C)C(=O)CC[C@@H]12 | 20.9% | 21.1% | 0% | 37% | 12.1% | -30.9% |
| C[N+]1(C)CCc2cc(O)c(O)cc2C1Cc1ccc(O)c(O)c1 (stereo not given) | -4.35% | 24.6% | -29.6% | 23.4% | -36.8% | 10.1% |

| Structure (SMILES) | growth inhibition [1] | growth inhibition [2] | growth inhibition [3] | growth inhibition [4] | growth inhibition [5] | growth inhibition [6] |
| --- | --- | --- | --- | --- | --- | --- |
| OC[C@H]1N[C@H](CO)[C@@H](O)[C@H]1O | 1.7% | -10.2% | 4.35% | 16.8% | -15.6% | 10.2% |
| C1CCC2=NCCCN2CC1 | -13.8% | -23% | 10.6% | -4.8% | 11.8% | -1% |
| CC(C)OC(=S)SC1CCCCC1=O (stereo not given) | -0.45% | -8.1% | -4.35% | -66.2% | -6.2% | -8.25% |
| CC1CCCCN1C(=O)Nc1ccc(Cl)cc1[N+](=O)[O-] (stereo not given) | 9.3% | 44.2% | 29.6% | -15.6% | 64.3% | 42.4% |
| COc1cc(Nc2cnc3cc(C(F)(F)F)ccc3n2)cc(OC)c1OC | 16.9% | 0.95% | 21.9% | 12.2% | -14.1% | -1.55% |
| CC(C)(C)NNC(=O)CCn1[nH]c(=O)c(Cl)c(Cl)c1=O | -0.8% | -5.25% | -18.9% | -2.25% | -16% | -12.3% |
| C=CCOCC(O)CNCC(O)COCC=C (stereo not given) | -36.9% | -33.7% | -24.9% | 14.3% | -31.2% | 5.2% |
| O=C(NC(Cc1ccc(I)cc1)C(=O)O)c1ccc(Br)cc1 (stereo not given) | -4.3% | -5.65% | 2.8% | 12.1% | -9.4% | -0.9% |
| Cc1ccc(NC(=O)c2ccc(OP(=O)(O)Nc3ccc(C)cc3)cc2)cc1 | -22.6% | -21.8% | -8.05% | -3.15% | -5.2% | -4.1% |
| NCCCC(=S)S | -4.35% | 12.6% | -0.75% | 12.8% | 13.8% | 13.4% |
| CCS(=O)(=O)C(CCCl)S(=O)(=O)CC | 2.45% | 0.9% | 16.4% | 8.55% | 17.4% | 13.9% |
| CNC(=O)OCc1cc(C)cc(C)c1-c1ccco1 | -4.95% | -9.15% | 28.4% | 4% | 10.3% | 7.05% |
| C[N+]1(C)N=C([O-])N(c2ccccc2Cl)C1=O | 21.4% | -27.4% | -6.6% | -37.5% | 1.15% | 18.1% |
| O=C1C=C(Nc2ccccc2)c2ccccc2C1=O | -1.15% and 24.4% | 16.4% and -8.6% | 11.4% and 25.4% | -14.5% and 19.9% | 33.9% and 14.1% | 15.2% and 12.2% |
| Cc1ccc2nc(-c3ccc(NC(=O)c4ccc(N)cc4)c(S(=O)(=O)O)c3)sc2c1 | 1.9% | 4.7% | -25.9% | -22% | -16.4% | -8.85% |
| CCOC(=O)C(C)N1C(=O)c2ccccc2C1=O (stereo not given) | 6.4% | -20.4% | -22% | 13.3% | 21.4% | 0.55% |
| N=C(N)SCc1ccc(Oc2ccc(CSC(=N)N)cc2)cc1 | 0.4% | 1.45% | -4.5% | 0.5% | -2.4% | 15.3% |
| CCC(O)c1ccc(OCc2ccccc2)c(OC)c1 (stereo not given) | 7.35% | -2.1% | 24.6% | -43.1% | -4.05% | 2.25% |
| O=C(Nc1ccc(Cl)c(Cl)c1)N(CCO)Cc1ccccc1 | 88.7% (active) | 97% (active) | 97.2% (active) | 90% (active) | 95.5% (active) | 94.4% (active) |
| CCCCCCCOC(=O)CO | 22.4% | 6.65% | 16.2% | 16.9% | 1.95% | 19.4% |
